What all share (experiment): NCI-60 one-dose screen, 48 h (100 = growth as untreated, 0 = no growth, -100 = all killed)
In one experiment the test system is EKVX NSCLC. As to conditions: 10 µM unless noted.
The next experiment deals with SN12C renal. The conditions noted are these: 10 µM unless noted.
In the next experiment the test system is UO-31 renal. The conditions noted are these: 10 µM unless noted.
For the next experiment, the system named is TK-10 renal. As to conditions: 10 µM unless noted.
The subject of the next experiment is ACHN renal. As to conditions: 10 µM unless noted.
The test system of another experiment is CAKI-1 renal. The conditions noted are these: 10 µM unless noted.
The subject of another experiment is A498 renal. As to conditions: 10 µM unless noted.
The subject of the next experiment is CCRF-CEM leukemia. As to conditions: 10 µM unless noted.
Another experiment relates to MOLT-4 leukemia. As to conditions: 10 µM unless noted.
In another experiment the test system is SR leukemia. The conditions noted are these: 10 µM unless noted.
A further experiment deals with RPMI-8226 leukemia. As to conditions: 10 µM unless noted.
The next experiment relates to OVCAR-8 ovarian. As to conditions: 10 µM unless noted.
The subject of a further experiment is OVCAR-5 ovarian. The conditions noted are these: 10 µM unless noted.
In a further experiment the test system is OVCAR-4 ovarian. The conditions noted are these: 10 µM unless noted.
The subject of the next experiment is SK-OV-3 ovarian. As to conditions: 10 µM unless noted.
The next experiment has as its system IGROV1 ovarian. As to conditions: 10 µM unless noted.
The next experiment deals with OVCAR-3 ovarian. The conditions noted are these: 10 µM unless noted.
Another experiment concerns NCI/ADR-RES ovarian. As to conditions: 10 µM unless noted.
In another experiment the test system is HS 578T breast. As to conditions: 10 µM.

SMILES strings stand for the structures. This is part of a sample that, as a whole, favours compounds with a hit. Of some 83,000 tested, about 20% had one in any assay.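 How to read the values: 0–100, growth inhibition (40 = 60% inhibited); 0, no net growth; -100 to 0, cell death (-40 = 40% of starting cells died; -100 = all dead).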 Values without a mark were called inactive. Active and inactive are the calls of the source. How the source made its calls: active means growth percent below 10; inactive means the rest.

On to `CN1[C@@H]2CC[C@H]1/C(=C\c1ccccc1)C1=C2[C@@H](c2ccccc2)C(C#N)=C(N)O1`, for which the growth in the experiment on EKVX NSCLC was 98.4%; with SN12C renal, 75.2%; in the experiment on UO-31 renal, 61.7%; with TK-10 renal, 89.5%; with ACHN renal, 97.4%; in the experiment on CAKI-1 renal, 87.4%. The growth was 70.3% in the experiment with A498 renal; 70.6% in the experiment on CCRF-CEM leukemia; 67.4% in the experiment with MOLT-4 leukemia; 61.8% in the experiment with SR leukemia; 55.5% with RPMI-8226 leukemia; 84.3% in the experiment on OVCAR-8 ovarian. For the same compound, the growth with OVCAR-5 ovarian was 84.9%; in the experiment on OVCAR-4 ovarian, 73.9%; in the experiment on SK-OV-3 ovarian, 84.4%; with IGROV1 ovarian, 93.8%; with OVCAR-3 ovarian, 97.2%; in the experiment on NCI/ADR-RES ovarian, 90.2%.

`O=C(COc1ccc(/C=C2\Cc3ccc(Cl)cc3C2=O)cc1)Nc1nccs1`: the growth in the experiment with EKVX NSCLC was 110%; in the experiment on SN12C renal it was 95.7%; with UO-31 renal, 28.7%; with TK-10 renal, 138%; with ACHN renal, 92.7%; in the experiment with CAKI-1 renal it was 90.1%. The growth with A498 renal is 127%; in the experiment on CCRF-CEM leukemia it was 59.5%; with MOLT-4 leukemia, 51.7%; with SR leukemia, 148%; in the experiment on RPMI-8226 leukemia it was 91.7%; in the experiment on OVCAR-5 ovarian, 100%. The growth with OVCAR-4 ovarian is 90%; in the experiment with SK-OV-3 ovarian, 108%; in the experiment with OVCAR-3 ovarian, 103%; in the experiment on HS 578T breast, 101%; with NCI/ADR-RES ovarian, 86.7%.

With `Cn1cc(-c2[nH]c3cc(NC(=O)[C@H](N)C4CCCCC4)cc4c3c2C=NNC4=O)cn1`, the growth in the experiment on EKVX NSCLC was 33.1%; in the experiment with SN12C renal it was -11.5% (active); with UO-31 renal, -13.6% (active); in the experiment on TK-10 renal, 17.1%; in the experiment on ACHN renal, 4.51% (active); in the experiment with CAKI-1 renal, 9.72% (active). Further, the growth in the experiment on A498 renal is -43.7% (active); in the experiment with CCRF-CEM leukemia, -29.4% (active); in the experiment on MOLT-4 leukemia, -36.8% (active); in the experiment on SR leukemia, -15.7% (active); in the experiment on RPMI-8226 leukemia, -18.1% (active); in the experiment with OVCAR-8 ovarian, -29.5% (active). In addition, the growth in the experiment on OVCAR-5 ovarian was 13%; in the experiment on OVCAR-4 ovarian, 20.9%; with SK-OV-3 ovarian it was 6.78% (active); in the experiment on IGROV1 ovarian, -27.4% (active); in the experiment on OVCAR-3 ovarian, -13% (active); with NCI/ADR-RES ovarian it was 49.7%.

With `COc1cc2ncnc(Oc3cccc(NC(=O)Nc4cc(C(C)(C)C(F)(F)F)on4)c3)c2cc1OC`, the growth was 26.1% with EKVX NSCLC; 21.1% in the experiment with SN12C renal; -0.0562% (active) in the experiment with UO-31 renal; -7.18% (active) in the experiment with TK-10 renal; 3.9% (active) in the experiment on ACHN renal; 8.99% (active) in the experiment on CAKI-1 renal. Further, the growth is -24.9% (active) in the experiment on A498 renal; 39.7% with CCRF-CEM leukemia; 13.3% with MOLT-4 leukemia; 28.5% with SR leukemia; 30.6% in the experiment with RPMI-8226 leukemia; 25.1% with OVCAR-8 ovarian. Moreover, the growth in the experiment with OVCAR-5 ovarian is 12.8%; in the experiment with OVCAR-4 ovarian, 36.3%; with SK-OV-3 ovarian, -26.5% (active); in the experiment on IGROV1 ovarian it was -11.1% (active); in the experiment with OVCAR-3 ovarian, 50.4%; in the experiment with NCI/ADR-RES ovarian it was 23.9%.

With `Cn1nccc1Nc1nccc(-c2ccn([C@H](CO)c3ccc(Cl)c(F)c3)c(=O)c2)n1`, the growth is 93% in the experiment on EKVX NSCLC; 107% in the experiment with SN12C renal; 68% in the experiment on UO-31 renal; 67.4% in the experiment with TK-10 renal; 90.8% in the experiment with ACHN renal; 79.9% in the experiment with CAKI-1 renal. The growth is 70.5% in the experiment on A498 renal; 99.8% in the experiment on CCRF-CEM leukemia; 96% in the experiment with MOLT-4 leukemia; 112% in the experiment on SR leukemia; 113% in the experiment on RPMI-8226 leukemia; 104% with OVCAR-8 ovarian. In addition, the growth in the experiment with OVCAR-5 ovarian is 46.9%; in the experiment on OVCAR-4 ovarian it was 98.8%; in the experiment on SK-OV-3 ovarian, 119%; in the experiment with IGROV1 ovarian, 82%; in the experiment with OVCAR-3 ovarian, 115%; in the experiment with NCI/ADR-RES ovarian, 89.7%.

With `C/C(=C(/c1ccc(Cl)cc1)c1ccc(OCCN2CCCCC2)cc1)c1ccccc1`, the growth in the experiment with EKVX NSCLC was 70.7%; in the experiment on SN12C renal, 77%; with UO-31 renal it was 59.7%; in the experiment with TK-10 renal it was 94.1%; in the experiment on ACHN renal it was 103%; in the experiment on CAKI-1 renal it was 89.4%. Moreover, the growth was 80.3% in the experiment with A498 renal; 60.6% in the experiment with CCRF-CEM leukemia; 83.4% in the experiment with MOLT-4 leukemia; 11.2% with SR leukemia; 69.6% with RPMI-8226 leukemia; 78.8% in the experiment with OVCAR-8 ovarian. Further, the growth is 81.6% in the experiment on OVCAR-5 ovarian; 77.1% in the experiment with OVCAR-4 ovarian; 86% in the experiment on SK-OV-3 ovarian; 68.5% with IGROV1 ovarian; 98.6% in the experiment with OVCAR-3 ovarian; 89.8% in the experiment with NCI/ADR-RES ovarian.

Take `CC/C(=C(\c1ccc(OCCN2CCCCCCC2)cc1)c1ccc(OC(=O)C2CCCCC2)cc1)c1ccc(Cl)cc1`: the growth in the experiment with EKVX NSCLC is 105%; in the experiment on SN12C renal it was 93.6%; in the experiment on UO-31 renal, 73.8%; with TK-10 renal, 110%; in the experiment on ACHN renal, 97.2%; with CAKI-1 renal, 93.8%. Further, the growth in the experiment with A498 renal is 63.7%; in the experiment with CCRF-CEM leukemia, 88.9%; in the experiment on MOLT-4 leukemia it was 88.9%; with SR leukemia, 78.5%; in the experiment on RPMI-8226 leukemia, 107%; with OVCAR-8 ovarian, 100%. Besides, the growth was 89.9% with OVCAR-5 ovarian; 108% in the experiment with OVCAR-4 ovarian; 111% in the experiment with SK-OV-3 ovarian; 103% with IGROV1 ovarian; 99.1% in the experiment on OVCAR-3 ovarian; 105% in the experiment on NCI/ADR-RES ovarian.

For `O=C1NC(=O)C(c2cnc3ccccn23)=C1c1cn2c3c(cc(F)cc13)CN(C(=O)N1CCCCC1)CC2`, the growth in the experiment on EKVX NSCLC is 68.6%; in the experiment on SN12C renal, 63.2%; in the experiment with UO-31 renal it was 28.8%; in the experiment with TK-10 renal it was 56.1%; in the experiment on ACHN renal it was 39.7%; with CAKI-1 renal, 43.5%. Further, the growth in the experiment on A498 renal was -10.5% (active); in the experiment with CCRF-CEM leukemia, 27.9%; in the experiment on MOLT-4 leukemia, 12.1%; in the experiment with SR leukemia, 10%; with RPMI-8226 leukemia it was 60.8%; in the experiment with OVCAR-8 ovarian it was 19.7%. The growth was 102% with OVCAR-5 ovarian; 38.7% with OVCAR-4 ovarian; 39.4% in the experiment on SK-OV-3 ovarian; 53.3% in the experiment with IGROV1 ovarian; 52.8% with OVCAR-3 ovarian; 74.4% in the experiment with NCI/ADR-RES ovarian.

Values taken from PubChem BioAssay (NCI).
